Unmarked numbers belong to inactive results. Activity calls are given as the source filed them.

The assay can be described thus: plasmodial surface anion channel blockers, osmotic lysis – cell-based, P. falciparum Indochina, OD700, 2 h, primary screen (AID 1155).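 Note: lysis reports solute entry through the parasite surface anion channel PSAC.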 The conditions noted are these: P. falciparum Indochina infected erythrocytes, higher = more signal, called active from +8 up or from −8 down.
On to `C=CC[C@@]12N=C(c3ccc(OCCCO)cc3)O[C@@H]1c1ccccc1N(CCS(=O)(=O)c1ccccc1)C2=O`, for which the z-score was 28.5 (active). With `CN(C)CCCNC(=O)[C@@]1(C)c2ccccc2C(=O)N(Cc2cc(C(F)(F)F)cc(C(F)(F)F)c2)[C@H]1c1ccc(CO)cc1`, the z-score was -0.0111. For `CC(C)NC(=O)[C@@]1(C)c2ccccc2C(=O)N(C(C)C)[C@H]1c1ccc(CO)cc1`, the z-score was 0.547. In the case of `O=C(N1CCCCC1)[C@@]1(Cc2ccccc2)COC(c2ccc(OCCCO)cc2)=N1` it was 3.44; in that of `O=C1C[C@@](C(=O)NCC(F)(F)F)(c2ccc([N+](=O)[O-])cc2)[C@@H](c2ccc(CO)cc2)N1C1CCCCC1`, -0.105. In the case of `O=C1c2ccccc2[C@](Cc2ccccc2I)(C(=O)NCc2ccccc2)[C@H](c2ccc(CO)cc2)N1C1CCCCC1` it was 0.105; in that of `C=CC[C@@]1(C(=O)N2CCCCC2)N=C(c2ccc(OCCCO)cc2)O[C@@H]1c1ccccc1`, 11.4 (active); in that of `C=CCOC(=O)[C@@H]1[C@H]2C(=O)O[C@H](c3ccccc3)[C@H](c3ccccc3)N2[C@H](c2ccc(OCCOC(=O)[C@H]3C[C@H]4C(=O)N[C@@H](CCCC[N+](C)(C)C)C(=O)N4[C@H]3c3ccc(O)cc3)cc2)[C@@]12C(=O)Nc1ccc(I)cc12`, 1.57. For `C[C@H]1ON(c2ccc(C(=O)OC(C)(C)C)cc2)[C@@H](c2ccc(O)cc2)[C@@H]1C(=O)N1C(=O)OC[C@@H]1c1ccccc1`, the z-score is 0.622.

For the molecule `Cc1c(NC(=O)/C(C#N)=C/C=C/c2ccccc2[N+](=O)[O-])c(=O)n(-c2ccccc2)n1C`, the z-score is 0.548. On to `CC(C)(C)OC(=O)CC[C@]1(C(=O)NCCN2CCOCC2)N=C(c2ccc(OCCCO)cc2)O[C@H]1c1ccccc1N=[N+]=[N-]`, for which the z-score was 29.2 (active). In the case of `CCOC(=O)[C@H]1C/C=C/C[C@H](C(=O)OCC)C(=O)O[C@H]2[C@@H](OC)O[C@H](CO)[C@@H](OC(=O)Nc3ccc(OC)cc3)[C@@H]2OC1=O`, the z-score was -0.0928. Turning to `O=C1NC(=O)C2C1C=CC(C(O)c1c(F)cccc1Cl)N2Nc1ccccn1` (centres undefined), the z-score was 0.653. To `COc1ccc([Si](C)(C)[C@@H]2[C@@H](CCO)O[C@]3(C(=O)N(Cc4cccc(N5C(=O)c6ccccc6Oc6ccccc65)c4)c4ccccc43)[C@H]2C)cc1` belongs 3.13. For `Cc1ccc(S[C@]2(C(=O)NCc3ccccc3)CC(=O)N(C(C)C)[C@@H]2c2ccc(CO)cc2I)cc1`, the z-score was 1.19. Take `CC(C)CCC[C@@H](C)[C@H]1CC[C@@]2(C)C3=C(CC[C@]12C)[C@@]1(C)CC[C@H](OC(=O)c2ccc(Br)cc2)C(C)(C)C1CC3` (some centres undefined): the z-score was -0.957.

For the molecule `NC(=O)N1C(=O)C2C(C1=O)C1C=C(c3ccc(CO)cc3)C2C(C2CC2)N1Cc1sc2ccccc2c1Cl` (centres undefined), the z-score was 3.88.

Turning to `C=CCN1C(=O)[C@@]2(O[C@@H](CCn3cc([C@H](O)c4ccccc4)nn3)[C@H]([Si](C)(C)c3ccc(OC)cc3)[C@H]2C)c2ccccc21`, the z-score was 1.93. In the case of `CC1CC/C=C\[C@H]2OC34C=CCN(CCN5CCOCC5)C(=O)[C@H]3N(CCO)C(=O)[C@@H]4C2C(=O)O1` (some centres undefined), the z-score was 0.397. Turning to `C=CCOC(=O)[C@H]1[C@@H]2C(=O)O[C@@H](c3ccccc3)[C@@H](c3ccccc3)N2[C@@H](c2ccc(OCCOC(=O)[C@H]3C[C@H]4C(=O)N[C@@H](Cc5ccccc5)C(=O)N4[C@H]3c3ccc(O)cc3)cc2)[C@]12C(=O)Nc1ccc(I)cc12`, the z-score was 2.09. On to `COc1ccc(C#Cc2ccc3c(c2)[C@]2(C(=O)N3)[C@H](C(=O)N3CCc4cc(OC)c(OC)cc4C3)[C@H]3C(=O)O[C@H](c4ccccc4)[C@H](c4ccccc4)N3[C@@H]2c2ccc(O)cc2)cc1`, for which the z-score was 0.216. `O=C1O[C@@H](c2ccccc2)[C@@H](c2ccccc2)N2[C@@H](c3ccccc3OCCO)[C@]3(C(=O)Nc4ccccc43)[C@@H](C(=O)NC[C@H](O)c3ccccc3)[C@H]12`: the z-score was 2.2. With `C[C@]1(C(=O)NC2CC2)c2ccccc2C(=O)N(Cc2ccc(OC(F)(F)F)cc2)[C@H]1c1ccc(CO)cc1`, the z-score is 0.258. In the case of `NC(=O)NCC#Cc1ccc2c(c1)[C@]1(C(=O)N2)[C@H](C(=O)Nc2nc3ccccc3s2)[C@H]2C(=O)O[C@H](c3ccccc3)[C@H](c3ccccc3)N2[C@@H]1c1ccc(O)cc1`, the z-score is 2.35.

Values taken from PubChem BioAssay.
